CHX counter – counter-screen hit for Shiga toxin inhibitors, cycloheximide; max response, %; 300,000 tested, 12% active; cell reporter, cycloheximide protein synthesis inhibition counterscreen; in the data active = max response mostly above about 13%, no sharp cut-off; inactive = mostly below about 14%; also: read at 38.3 µM for the half of the compounds with a filed dose
NS1 function inh – blocks influenza NS1 protein function; Potency, µM (top dose mostly 46.1 µM); 270,000 tested, 0.4% active; also: actives are rising curves; nearly all actives have a fitted effect of over 50% in size
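Recovery from NS1-induced slow growth read by OD600 in budding yeast switched to galactose assay medium (pH 6.0, -URA) at 1:100 dilution. Compound 23 nl per well; the matching strain lacking NS1 serves as control.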
Shiga toxin inh – blocks Shiga toxin action in Vero cells; Vero cells, Shiga toxin protein synthesis inhibition reporter; AID 2315; 290,000 tested, 9.2% active; inhibition, % at 38.7 µM; in the data active = inhibition mostly above about 28%, no sharp cut-off; inactive = mostly below about 43%
SARS PLpro yeast – blocks SARS-CoV papain-like protease in a yeast assay | S. cerevisiae expressing SARS-CoV PLpro, growth rescue | Potency, µM (titrated, usually from 32.9 µM), actives largely listed as activators | 330,000 tested, 0.19% active | AID 485353; also: nearly all actives have a fitted effect of over 55% in size
Pf growth 96h – P. falciparum growth inhibition at 96 hours. Potency, µM (titrated, usually from 28.7 µM), actives largely listed as inhibitors. AID 504834. 320,000 tested, 6.9% active. P. falciparum luciferase reporter growth, 96 h; active = well fitted inhibition curve with a large enough effect; inconclusive = small, poorly fitted or top-dose-only effect, or another doubt; inactive = no such curve, though single readings can be large or run the other way
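Compounds incubated with erythrocytes infected by luciferase-expressing P. falciparum (2% hematocrit, 0.05% parasitemia final) for 96 hours, 37 C in 5% CO2. Growth inhibition scored as decreased luciferase luminescence.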
Pf growth 48h – P. falciparum growth inhibition at 48 hours (one generation); 310,000 tested, 5.9% active; AID 504832; P. falciparum luciferase growth in erythrocytes, 48 h; Potency, µM (top dose mostly 28.7 µM), actives largely listed as inhibitors; active = well fitted inhibition curve with a large enough effect; inconclusive = small, poorly fitted or top-dose-only effect, or another doubt; inactive = no such curve, though single readings can be large or run the other way
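First compound was added to culture medium, then infected red cells at 0.1% parasitemia and 2% hematocrit (final). After incubation at 37 C under 5% CO2, luciferase detection reagent was dispensed and light output recorded.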
Hits are given with their value; [ ] = dose if it differs, or a comment. In the library only some 21% were active in any assay of this set; here they are far more common. Unless noted, calls follow the shape of the full dose curve.

For CC[C@H](C)[C@H](NC(=O)[C@@H]1CCCN1C(=O)[C@H](Cc1cnc[nH]1)NC(=O)[C@@H](NC(=O)[C@H](Cc1ccc(O)cc1)NC(=O)[C@@H](NC(=O)[C@H](CCCN=C(N)N)NC(=O)CNC)C(C)C)[C@@H](C)CC)C(=O)O the results were CHX counter inactive and Shiga toxin inh inactive.
For CCOC(=O)c1c(C)n(C)c2ccc(OCC(O)CN3CCN(C)CC3)cc12 (configuration not stated) the results were CHX counter inactive, NS1 function inh inactive, Shiga toxin inh inactive, SARS PLpro yeast inactive and Pf growth 96h inactive.
For COc1ccc2nc(NC(=O)CSc3nnc(N)s3)sc2c1 the results were CHX counter inactive, NS1 function inh inactive, Shiga toxin inh inactive, SARS PLpro yeast inactive, Pf growth 96h inactive and Pf growth 48h inactive.
COc1ccc(N(CC(=O)NCc2cccnc2)S(=O)(=O)c2ccc(C)c([N+](=O)[O-])c2)cc1 was read as CHX counter inactive, NS1 function inh inactive, Shiga toxin inh inactive, SARS PLpro yeast inactive, Pf growth 96h inconclusive and Pf growth 48h inactive.
Screening CCc1nc2ccccc2n1CC1CC1(Cl)Cl (configuration not stated) returned CHX counter inactive, Shiga toxin inh inactive, SARS PLpro yeast inactive, Pf growth 96h inconclusive and Pf growth 48h inactive.
`CC(C)(C)[C@H]1C=C(C(=O)NC2CC2)O[C@@H](OCc2ccc(CO)cc2)C1` gave CHX counter inactive, NS1 function inh inactive, Shiga toxin inh inactive, SARS PLpro yeast inactive, Pf growth 96h inconclusive and Pf growth 48h inconclusive.
COc1ccccc1CN1CCN(Cc2nc(-c3ccccc3)no2)CC1 was read as CHX counter 35, NS1 function inh inactive, Shiga toxin inh 99, SARS PLpro yeast inactive, Pf growth 96h inactive and Pf growth 48h inactive.
For c1ccc(CC2CCN(Cc3nc(-c4ccccc4)no3)CC2)cc1 the results were CHX counter 15, NS1 function inh inactive, Shiga toxin inh inactive, SARS PLpro yeast inactive and Pf growth 48h inconclusive.
O=C(c1ccccc1F)N(NC(=O)C(O)(c1ccccc1)c1ccccc1)c1ccccc1 was read as CHX counter inactive, NS1 function inh inactive, Shiga toxin inh inactive, SARS PLpro yeast inactive, Pf growth 96h inactive and Pf growth 48h inactive.
Screening O=C(Nc1ccccc1)C1=C[C@@H](C2CC2)C[C@@H](OCc2ccc(CO)cc2)O1 returned CHX counter 35.4, NS1 function inh inactive, Shiga toxin inh 47.3, SARS PLpro yeast inactive, Pf growth 96h inactive and Pf growth 48h inactive.
`COc1ccc(C)cc1NC(=O)CN1C(=O)COc2ccc(S(=O)(=O)N3CCCCC3)cc21` gave CHX counter inactive, NS1 function inh inactive, Shiga toxin inh inactive, SARS PLpro yeast inactive, Pf growth 96h inactive and Pf growth 48h inactive.
Screening Cc1ccccc1CNC(=O)c1ccccc1SCC(=O)NCc1ccco1 returned SARS PLpro yeast inactive, Pf growth 96h inactive and Pf growth 48h inconclusive.
COc1ccc2c(=O)c(-c3ccccc3)c(C)oc2c1 was read as CHX counter inactive, NS1 function inh inactive, Shiga toxin inh 34, SARS PLpro yeast inactive, Pf growth 96h inactive and Pf growth 48h inactive.
For CSc1nc2ccc(NC(=O)c3ccc(=O)[nH]c3)cc2s1 the results were CHX counter inactive, NS1 function inh inactive, Shiga toxin inh inactive, SARS PLpro yeast inactive, Pf growth 96h inconclusive and Pf growth 48h inconclusive.
`Cc1nc(C)c(-c2csc(Nc3ccc(F)cc3)n2)s1` gave CHX counter 32.6, Shiga toxin inh 63.7, SARS PLpro yeast inactive, Pf growth 96h inactive and Pf growth 48h inactive.
`COc1ccc(NC(=O)[C@@H]2CCCN2S(=O)(=O)c2ccccc2F)cc1S(=O)(=O)N1CCCCC1` gave SARS PLpro yeast inactive.
COC(=O)C1=C(C(=O)OC)[C@@H]2N(Cc3ccccc3)c3ccccc3[C@@]23C[C@@H](C(=O)OC)N(C(=O)CC(C)C)C3=N1 was read as CHX counter inactive, NS1 function inh inactive, Shiga toxin inh inactive, SARS PLpro yeast inactive, Pf growth 96h 4.65µM and Pf growth 48h 4.15µM.
Screening COc1ccc(-c2cc(=NCC(=O)O)c3ccccc3o2)cc1 returned CHX counter 28, NS1 function inh inactive, Shiga toxin inh 62, SARS PLpro yeast inactive, Pf growth 96h inactive and Pf growth 48h inactive.
For Cc1cc2nc3[nH]c4c(Cl)cc(Cl)cc4c3nc2cc1C the results were NS1 function inh inactive.
Screening Cc1occc1C(=O)N/N=C/c1ccc(OCc2ccccc2)cc1 returned CHX counter 45, NS1 function inh inactive, Shiga toxin inh 63, SARS PLpro yeast inactive, Pf growth 96h 10µM and Pf growth 48h inconclusive.
For CCCC(=O)N(CCN1CCOCC1)c1nc2cc(C)c(C)cc2s1 the results were CHX counter 51, NS1 function inh inactive, Shiga toxin inh 91, SARS PLpro yeast inactive, Pf growth 96h inactive and Pf growth 48h inactive.
`CC(=O)O[C@]1(C(C)=O)CC[C@H]2[C@@H]3C=C(Cl)C4=CC(=O)[C@@H]5C[C@@H]5[C@]4(C)[C@H]3CC[C@@]21C` gave SARS PLpro yeast inactive, Pf growth 96h 8.5µM and Pf growth 48h 11µM.
For OC(CNCc1ccccc1)Cn1ccc2ccccc21 (configuration not stated) the results were CHX counter inactive, NS1 function inh inactive, Shiga toxin inh inactive, SARS PLpro yeast inactive, Pf growth 96h inconclusive and Pf growth 48h 9.28µM.
S=C(NCc1ccccc1)NCc1cccc(CNC(=S)NCc2ccccc2)c1 was read as CHX counter inactive, NS1 function inh inactive, Shiga toxin inh inactive, SARS PLpro yeast inconclusive, Pf growth 96h inactive and Pf growth 48h inactive.
Screening O=C(Nc1ccc2c(c1)OCO2)c1cccc(Cl)c1 returned CHX counter 48.8, NS1 function inh inactive, Shiga toxin inh 106.6, SARS PLpro yeast inactive, Pf growth 96h inconclusive and Pf growth 48h inactive.
`COc1ccc(C2C(O)C(c3c[nH]c4ccccc34)=NN2C(=O)CCl)cc1` (configuration not stated) gave CHX counter inactive, NS1 function inh inactive, Shiga toxin inh inactive, SARS PLpro yeast inactive, Pf growth 96h inconclusive and Pf growth 48h 2.9µM.
O=C(OCC(=O)N1CCN(c2ccccc2)CC1)c1ccc2ncsc2c1 was read as CHX counter inactive, NS1 function inh inactive, Shiga toxin inh inactive, SARS PLpro yeast inactive and Pf growth 96h 12µM.
`O=C(NC(Cc1c[nH]c2ccccc12)c1nnc2n1CCCCC2)c1ccccc1` (configuration not stated) gave CHX counter inactive, NS1 function inh inactive, Shiga toxin inh inactive, SARS PLpro yeast inactive, Pf growth 96h inactive and Pf growth 48h inactive.
Cc1ccc(C(=O)NCC(=O)NCC(=O)OCc2ccc(F)cc2)cc1 was read as CHX counter inactive, Shiga toxin inh inactive, SARS PLpro yeast inactive, Pf growth 96h inactive[5.75 µM] and Pf growth 48h inconclusive.

Compound activity: PubChem BioAssay, National Center for Advancing Translational Sciences (NCATS)
